Results filed as inconclusive are left out. The source made the active and inactive calls. How the source made its calls: active means hit-call score of the fitted dose curve at least 0.9, where 1 is the maximum; inconclusive means response in the unintended direction; inactive means score below 0.9.

Read-out in this experiment: alkyl and aryl transferase (GSTA2), GSTA2 (gene 2939)
The experiment can be described thus: CLD_GSTA2_48hr: CellzDirect (CLD) Gene Expression Assay for alkyl and aryl transferase (GSTA2) at 48 hours (AID 2283708). On the procedure: CLD_48hr is a cell-based, multiplexed-readout assay that uses hepatocyte, a human liver primary cell, with measurements taken at 48 hours after chemical dosing in a 96-well plate.CLD_GSTA2_48hr is one of 16 assay component(s) measured or calculated from the CLD_48hr assay. It is designed to make measurements of mRNA induction, a form of inducible reporter, as detected with chemiluminescence signals by Quantitative Nuclease Protection Assay (qNPA) technology.Data from the assay component CLD_GSTA2_48hr was analyzed at the endpoint, CLD_GSTA2_48hr, in the positive analysis fitting direction relative to DMSO as the negative control and baseline of activity. Using a type of inducible reporter, gain-of-signal activity can be used to understand changes in the reporter gene as they relate to the gene GSTA2. Furthermore, this assay endpoint can be referred to as a primary readout. To generalize the intended target to other relatable targets, this assay endpoint is annotated to the transferase intended target family, where subfamily is alkyl and aryl transferase.
Human hepatocyte cultures were treated daily for two consecutive days with fresh dosing solutions containing appropriate concentrations of the 320 ToxCast chemicals (chemical identities were blinded to CellzDirect and other ToxCast collaborators), vehicle control (0.2% DMSO), and positive control inducers as summarized in Table 1. […] These replicate data, coupled with internal replicates designed within the blinded ToxCast chemical library, provided additional data to evaluate interindividual differences between hepatocyte preparations and their potential impact on chemical profiles.Cell morphology and integrity were evaluated using phase-contrast microscopy as an indicator of hepatocyte cell health (Tyson & Green, 1987). Cultures for each treatment group (i.e., media, vehicle [0.2% DMSO], positive control inducers [multiple concentrations], and the ToxCast chemicals [multiple concentrations]) were observed and cell morphology was assessed relative to vehicle control cultures at each harvest time point (0, 6, 24, or 48 h). […] Images were evaluated at the conclusion of the study to assess changes in cell integrity and account for the effects of chemical exposure on uncharacteristic changes in concentration-dependent gene expression profiles. The results from these determinations of apparent cytotoxicity were annotated (yes/no) alongside the corresponding qNPA data for reference.At the conclusion of each treatment period, hepatocyte cultures (96-well) were washed with 1 volume of HBSS, lysed by addition of 25 ul ArrayPlate lysis buffer (HTG, Tucson, AZ), and 70 ul/well of Denaturation Oil, denatured by incubation at 95C for 10 min, and frozen at approximately -70C until analysis by nuclease protection assay (qNPA) (Roberts et al., 2007). For qNPA analysis, cell lysates were thawed at 50C for approximately 30 min, qNPA probes were added, and samples were incubated at 95C for 10 min to begin the detection process by denaturing the target RNA, dissociating the duplexes and secondary structure hybridization. At the conclusion of the hybridization period, S1 nuclease reagent was added to each sample to digest all nonprotected nucleotides at 50C for 60-90 min. At the conclusion of the S1 nuclease digestions, all reactions were stopped by transfer of all the samples to fresh plates containing stop solution and incubated at 95C for 15 min to deactivate the enzyme, dissociate the mRNA/ DNA probe heterodimers, and hydrolyze the resulting single stranded mRNA, leaving a stoichiometric amount of single-stranded DNA nuclease protection probe, unmodified in sequence, as the only intact oligonucleotide left in the sample. Neutralization solution was subsequently applied to cooled (room temperature) plates, and samples were transferred to ArrayPlates for overnight incubations at 50Cto allow probes to be captured onto programmed locations on the ArrayPlates. […]
With `C=C(C)CN(CC)c1c([N+](=O)[O-])cc(C(F)(F)F)cc1[N+](=O)[O-]`, the outcome was inactive.
On to `Cc1c(COC(=O)[C@@H]2[C@H](/C=C(\Cl)C(F)(F)F)C2(C)C)cccc1-c1ccccc1`, for which the result was inactive.
Take `COC(=O)c1c(C(F)F)nc(C(F)(F)F)c(C2=NCCS2)c1CC(C)C`: the AC50 – broadly, the midpoint of the concentration-response curve, whichever way the signal moves – was 20 µM (active).
`CS(=O)(=O)c1ccc(C(=O)C2C(=O)CCCC2=O)c([N+](=O)[O-])c1`: the result was inactive.
On to `CS(=O)(=O)c1cc(C(F)(F)F)ccc1C(=O)c1cnoc1C1CC1`, for which the call was inactive.
Same read-out and setting: under `CC1(C)C(C(=O)OC(C#N)c2cccc(Oc3ccccc3)c2)C1(C)C` (stereo not given) stands “inactive”.
On the same count and under the same terms, under `CCNC(=O)NC(=O)C(C#N)=NOC` stands “inactive”.
The same measure, in the same setting: under `O=c1n(Cl)c(=O)n(Cl)c(=O)n1Cl` stands “inactive”.
Turning to `COP(=O)(OC)O/C(C)=C/C(=O)N(C)C`, the compound was classed as inactive.
On to `COP(=S)(OC)Oc1ccc([N+](=O)[O-])c(C)c1`, for which the compound was called inactive.
The same measure, in the same setting: the entry for `CCCC(=NOCC)C1=C(O)CC(CC(C)SCC)CC1=O` (stereo not given) is “inactive”; for `N#CN=C1SCCN1Cc1ccc(Cl)nc1` it is “inactive”; for `CC(C)(C)C(=O)C(Oc1ccc(Cl)cc1)n1cncn1` (stereo not given) it is “inactive”.
Same read-out and setting: the entry for `COP(=S)(OC)SCn1nnc2ccccc2c1=O` is “inactive”.
Regarding `CSC(=O)c1c(C(F)F)nc(C(F)(F)F)c(C(=O)SC)c1CC(C)C`, the concentration at half-maximal activity (AC50) was 11.8 µM (active).
On the same count and under the same terms, under `CCCCOCN(C(=O)CCl)c1c(CC)cccc1CC` stands 20 µM (active).
Regarding `O=C1C2CC=CCC2C(=O)N1SC(Cl)(Cl)Cl` (stereo not given), the result was inactive.
On to `O=C(Nc1ccccc1-c1ccc(Cl)cc1)c1cccnc1Cl`, for which the call was inactive.
The same measure, in the same setting: under `CCCCC(C#N)(Cn1cncn1)c1ccc(Cl)cc1` (stereo not given) stands “inactive”; under `CCCN(CC)CC1COC2(CCC(C(C)(C)C)CC2)O1` (stereo not given), “inactive”.
On to `COCC(C)N(C(=O)CCl)c1c(C)csc1C` (stereo not given), for which the AC50 was 32.1 µM (active).
`COc1ccc(-c2ccccc2)cc1NNC(=O)OC(C)C`: the outcome was inactive.
Consider `C=CCOC(=O)C(C)(C)OC(=O)c1cc(-n2c(=O)cc(C(F)(F)F)n(C)c2=O)ccc1Cl`, for which the compound was classed as inactive.
Same read-out and setting: the entry for `CN=C=S` is “inactive”.
With `CCSC(=O)N1CCCCCC1`, the compound was classed as inactive.
Take `CC(C)C1(C)N=C(c2ncccc2C(=O)O)NC1=O` (stereo not given): the compound was called inactive.
Same read-out and setting: the entry for `CC(C)Nc1nc(Cl)nc(NC(C)C)n1` is “inactive”; for `Nc1cnn(-c2ccccc2)c(=O)c1Cl` it is “inactive”.
For the compound `Cn1c(-c2ccccc2)cc(-c2ccccc2)[n+]1C`, the concentration at half-maximal activity (AC50) was 2.83 µM (active).
As for `CCCCC(O)(Cn1cncn1)c1ccc(Cl)cc1Cl` (stereo not given), the compound was called inactive.
Same read-out and setting: under `CNC(=O)Oc1cccc2ccccc12` stands “inactive”; under `CCN(CC)C(=O)C(C)Oc1cccc2ccccc12` (stereo not given), “inactive”.
The same measure, in the same setting: under `CO/N=C(/C1=NOCCO1)c1ccccc1Oc1ncnc(Oc2ccccc2Cl)c1F` stands “inactive”; under `Cc1ccc(N=CN(C)C=Nc2ccc(C)cc2C)c(C)c1`, “inactive”; under `COc1cc(Cl)c(OC)cc1Cl`, “inactive”.
Still for that read-out and setting: the entry for `Clc1cccc(C(Cl)(Cl)Cl)n1` is “inactive”; for `CC(C)N1C(=O)N(c2ccccc2)CSC1=NC(C)(C)C` it is “inactive”.
Consider `CCOP(=O)(OCC)Oc1nc(Cl)c(Cl)cc1Cl`, for which the result was inactive.
For `CCOP(=S)(OCC)Oc1nc(Cl)n(C(C)C)n1`, the compound was classed as inactive.
Same read-out and setting: the entry for `CC(C)=CC1C(C(=O)OCc2coc(Cc3ccccc3)c2)C1(C)C` (stereo not given) is “inactive”.

Values taken from PubChem BioAssay (EPA / NIEHS).
